Results as given in PubChem BioAssay (Tox21).
Records with an inconclusive call do not appear. Unmarked numbers belong to inactive results. The source made the active and inactive calls. Calls follow the shape of the dose curve; as a rule, active = well fitted activation curve with a large enough effect in the repeat runs; inconclusive = weak or mixed curves; inactive = flat fitted curve, though single readings scatter.

Assay: A CellTox Green Cytotoxicity Assay to monitor cytotoxicity in HepG2 cells - 24 hour (AID 1224878); also: nearly all actives have a fitted effect of over 45% in size
Conditions: CellTox Green fluorescence; series mostly up to 76.8 µM; cytotoxicity: at the top concentration
From the text: National Center for Advancing Translational Sciences [NCATS]
NIH Chemical Genomics Center [NCGC]
U.S. Environmental Protection Agency [EPA]
National Institutes of Environmental Health Sciences [NIEHS]
National Toxicology Program [NTP]
Cell-based models are critical for drug discovery. Determining the natural cytotoxic effects resulting from test compounds is an essential research activity. A CellTox Green Cytotoxicity Assay to monitor cytotoxicity in real time of continues cell culture during 40 hours of the compound treatment was used to screen Tox21 10K library compounds in HepG2 cells. CellTox Green Cytotoxicity Assay is a nonlytic, homogeneous, biofluorescent method to measure cytotoxicity in cell culture after experimental manipulation. The assay system uses a proprietary asymmetric cyanine dye that is excluded from viable cells but preferentially stains the dead cell's DNA. […] Viable cells produce no appreciable increases in fluorescence. Therefore, the fluorescence signal produced by the binding interaction with dead cell DNA is proportional to cytotoxicity.
The mixture of HepG2 cell suspension and reagents were dispensed at 600cells/6 ul/well in 1536-well tissue culture treated black solid bottom plates using a Multidrop dispenser. After the assay plates were incubated at a 37 C/5% CO2 incubator for 5 hours, 23 nL of compounds dissolved in DMSO, positive and negative controls was transferred to the assay plate by a pintool work station. The plates were incubated at 37 C for 40 hours. The fluorescence intensity were measured at 0h, 8h, 16h, 24h, 32h and 40h time points using ViewLux plate reader during compound treatment.
% is scaled to controls: 0 for no effect and ±100 for the full control effect; potency is read from the fitted curve at half-maximal effect.

Row | SMILES | cytotoxicity | Potency
1 | Nc1cc(S(=O)(=O)O)ccc1O | 1.5% | 
2 | CCCCCCCCCCCCCCCC(=O)OC | -19.7% [at 15.8 µM] | 
3 | NS(=O)(=O)c1cc2c(cc1C(F)(F)F)NCNS2(=O)=O | -5.48% [at 35.3 µM] | 
4 | C=C(C)C(=O)OCCCC | 20% | 
5 | COc1cc(NS(=O)(=O)c2ccc(N)cc2)ncn1 | 13.5% [at 35.3 µM] | 
6 | NC(=O)CC[C@@H](N)C(=O)O | -7.68% [at 35.3 µM] | 
7 | Nc1ccc(C(=O)NCC(=O)O)cc1 | -11% [at 35.3 µM] | 
8 | N#Cc1cc(NC(=O)C(=O)O)c(Cl)c(NC(=O)C(=O)O)c1 | 0.897% [at 35.3 µM] | 
9 | N#Cc1ccccc1C#N | -4.66% | 
10 | Cc1cc(N)no1 | 3.43% | 
11 | CN(C)CCCN(C)C | -15.5% [at 6.97 µM] | 
12 | CCN(CC)CC | 0.62% | 
13 | CCCCCCCCCCCCCCCCN(C)C | 1.92% [at 6.97 µM] | 
14 | CC(C)C(C)C | 0.747% | 
15 | O=C1Nc2ccccc2C1=O | -8.39% | 
16 | CCCCCCC(=O)c1ccccc1 | 0.826% | 
17 | CC1=C(O)C(=O)CO1 | -3.26% | 
18 | CCCCNCC | 0.18% | 
19 | COC(C)(C)CC(C)=O | -1.05% | 
20 | NC[C@H]1O[C@H](O[C@H]2[C@H](O)[C@@H](O[C@H]3O[C@H](CO)[C@@H](O)[C@H](N)[C@H]3O)[C@H](N)C[C@@H]2N)[C@H](N)[C@@H](O)[C@@H]1O | -0.281% [at 15.8 µM] | 

Row | SMILES | cytotoxicity | Potency
21 | CC(C)(C)NCC(O)COc1cccc2c1CCC(=O)N2 (stereo not given) | -14.5% [at 35.3 µM] | 
22 | NCC1CCC(C(=O)Oc2ccc(CCC(=O)O)cc2)CC1 (stereo not given) | -23.3% [at 35.3 µM] | 
23 | CCN(CC)CC(=O)Oc1ccc(NC(C)=O)cc1 | -8.89% [at 35.3 µM] | 
24 | CCC(C)c1nccnc1OC (stereo not given) | -5.64% | 
25 | CN(C)c1ccncc1 | -2.08% | 
26 | O=C(O)Cc1c(Cl)ccc(Cl)c1Cl | 1.93% | 
27 | Cc1nnc(C(=O)NC(C)(C)c2nc(C(=O)NCc3ccc(F)cc3)c(O)c(=O)n2C)o1 | 0.961% [at 35.3 µM] | 
28 | CCCOc1ccc(C(=O)OCCN(CC)CC)cc1N | -9.38% [at 35.3 µM] | 
29 | Cc1cc(O)c(Cl)cc1C |  | 49 µM (active)
30 | CC[N+](C)(CC)CC | 4.31% | 
31 | C=CCn1cc[n+](C)c1 | 0.96% | 
32 | CCCC[O][Al]([O]CCCC)[O]CCCC | 2.32% | 
33 | C[C@H]1COc2c(C3(N)CC3)c(F)cc3c(=O)c(C(=O)O)cn1c23 | -6.06% [at 35.3 µM] | 
34 | O=S(=O)(O)c1cc(I)c(O)c2ncccc12 | -10% [at 35.3 µM] | 
35 | BrCCOc1ccccc1 | -1.19% | 
36 | C=CCCCCCCCCCCCCCC | 1.07% [at 15.8 µM] | 
37 | CN1CCN(C(=O)C2CCCCC2)CC1 | -35.6% [at 35.3 µM] | 
38 | CCCCCCCCC1CO1 (stereo not given) | 1.54% | 
39 | N=C(N)N | 9.17% [at 35.3 µM] | 
40 | CC(C)OCCO | -2.26% | 
